According to paper PMC12136788:
Substitutions are numbered along the chain they refer to. Whole data set: some 24,000 sequences, median “enrichment r” near 0.99, cut for the highest 2% near 3.7. What follows is part of a selection rich in the highest values, with near analogues and random picks from the rest.

T1: UNK ZnF1-3 (human, UniProt Q9C0B0 31-174)
T1 sequence: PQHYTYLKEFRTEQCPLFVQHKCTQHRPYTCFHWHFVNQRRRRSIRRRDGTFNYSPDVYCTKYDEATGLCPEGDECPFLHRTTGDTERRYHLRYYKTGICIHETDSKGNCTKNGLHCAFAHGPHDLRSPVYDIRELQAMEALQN

B1: chr2:42509997:42509998:+_ENSG00000143924_ENST00000318522|hu_mus|hu_hu_hu_mus_True|38_108 (ssRNA)
RNA: GGGAGUUCUACAGUCCGACGAUCUCGCUGAGUUCUCUCCUCAUAAUUAAACAGGACUACCACUGAGGCGAUAAAAUAAACUAUCUCCCCUGUGGGAAGAAGGUAAACAUUCGCUCUACAGUCCUUUCCUCGAUAACCGUAUACCAACAGAGGAUUGAGCAUCA
B2: chr5:72798899:72798900:+_ENSG00000145741_ENST00000335895|hu_mus|motif|central (ssRNA)
RNA: GGGAGUUCUACAGUCCGACGAUCGGGUGCUUUUCCAUCCACAGAUUGUUUGGGCAGAGCUUCAGCCAGUCUCCUUAAACGGGUCAGGCUGUCUGCACCAAGCUGGUUGAGGAUGCUGGGAAGCAUUUCUGUCAGCUGCUUUGUCAACAGAGGAUUGAGCAUCA
B3: 160239608_160243617_1107_3pUTR_ENSG00000186432_ENST00000334256|human|control|control (ssRNA)
RNA: GGGAGUUCUACAGUCCGACGAUCAGGAACUAUUCCAGAGUCUAUUACCAUCUGUAUUUGUUCAUUGCCAGCAUCAGUAAGGUAAGAGAGGGCCCAGACUGUGUCUACCAGUAUAUUUACAUCUGUGUGAUGAAUUAAAACACACAACAGAGGAUUGAGCAUCA
B4: chrX:71099370:71099371:-_ENSMUSG00000031391_ENSMUST00000102871|mus_hu|FALSE|FALSE (ssRNA)
RNA: GGGAGUUCUACAGUCCGACGAUCUUUAUUUUUCCUGGGAUGGGUUCAUCAAAGCUAAUUGCUAUCAAUCCUAGAAACCACCUAGGGACUCAGACAUCUGCCUACACACUAGUGGCGUAAAGGGAAGGACAGGGGUACAAACUUCAACAGAGGAUUGAGCAUCA
B5: chr8:29927545:29927546:-_ENSG00000133872_ENST00000521265|hu_mus|FALSE|FALSE (ssRNA)
RNA: GGGAGUUCUACAGUCCGACGAUCAGAGGACUCGUAGCCUUCACAGCUCACCACAGUUUUGCCAAAUUUGUAUGCAAUAUCCAAGUCGGUCUUACAUUCCCACUGUACAUCGUAGCCAUCCCAGCCUUUGUUCUGGCACUGUAUCAACAGAGGAUUGAGCAUCA
B6: chr14:63839279:63839280:-_ENSG00000154001_ENST00000337537|hu_hu|motif|central (ssRNA)
RNA: GGGAGUUCUACAGUCCGACGAUCUUAAAAGGAAAAAAGGAAAACAAGGAAAAAAAACCACCCCAAACCCCAAAAAACUCGGAACACUUAAAAAUGCCAAUAACAUCCAUACAUCCCUUUCCCAUCCCACCCUCAUCCCCACAACAACAGAGGAUUGAGCAUCA
B7: chr1:225611761:225611762:-_ENSG00000143815_ENST00000272163|hu_mus|hu_hu_hu_mus_True|38_98 (ssRNA)
RNA: GGGAGUUCUACAGUCCGACGAUCCCAGGCCAUCGGCCUCUUACCACUUCACCCUCAACAAACUUCCUACUUGGCAUUUUCUAAAAUUAGUCUGGCCCAGGUUCCGGGGGAACUCCAGCCACUCCAGGACAGUCACCAGCAGCCCAACAGAGGAUUGAGCAUCA
B8: chr7:26237324:26237325:-_ENSG00000122566_ENST00000356674|hu_mus|FALSE|FALSE (ssRNA)
RNA: GGGAGUUCUACAGUCCGACGAUCCUCAUAGUAGUUUCUCAAACUUUCUUCUGUGGUUUCAAAGCUUAAGCCACCAAUAAAGAGCUUUCGGAACUGUUCCUUUUCUCUCUUUUUCCUCUCCAAAGGAACAGUUUCUAAAGUUUUCAACAGAGGAUUGAGCAUCA
B9: chr14:63839279:63839280:-_ENSG00000154001_ENST00000337537|hu_hu|FALSE|FALSE (ssRNA)
RNA: B6 RNA with G80U, G81A
B10: chr1:225611761:225611762:-_ENSG00000143815_ENST00000272163|hu_mus|hu_hu_hu_mus_True|38_48 (ssRNA)
RNA: B7 RNA with U41G, G89A, U90C, G94C, C95G
B11: chr3:151883435:151883436:+_ENSMUSG00000028034_ENSMUST00000166984|mus_mus|motif|central (ssRNA)
RNA: GGGAGUUCUACAGUCCGACGAUCCAUUUCUCCAUUUCUUCCUAUUACAAUGCCAACAGCAAAUCUUGGAAUUGGGACAUCGGUCCCUUCAUUGCCUCCUAUUCUUGAGCCAUACUCAUUCCGCACUUCUCUGAAACCACCUUGCAACAGAGGAUUGAGCAUCA
B12: chr7:135832672:135832673:+_ENSMUSG00000042105_ENSMUST00000118605|mus_mus|FALSE|FALSE (ssRNA)
RNA: GGGAGUUCUACAGUCCGACGAUCCACGCCAAAAAUUCCAUCACGACACAAUUUUUACACACACACCAAAAAACAAAAAAAACAAAAAAAAAAAAAAAAAACCCAAAAAACAAAAAACCCUACAGUGUCACUUCCAUCCUGCCUCAACAGAGGAUUGAGCAUCA
B13: chr1:66486067:66486068:+_ENSMUSG00000015222_ENSMUST00000077355|mus_hu|FALSE|FALSE (ssRNA)
RNA: GGGAGUUCUACAGUCCGACGAUCUUAUCCAGGUCCCAAAUGUUAAUAACUUAAUUGAAUCUUUCUUCCCAUUUAUACAAAAUAACACUUUAAAAAAACUUAUUUCUUACAUGCUCUUCCCUUCCUGCAAUCAGACUCCUUGGUCAACAGAGGAUUGAGCAUCA
B14: chr15:98568902:98568903:-_ENSMUSG00000051853_ENSMUST00000053183|mus_hu|FALSE|FALSE (ssRNA)
RNA: GGGAGUUCUACAGUCCGACGAUCGGCCAGGGAAAUGAAUACAUUUUUAAAUGAAAUAGAACCUCCAACACCCCCCCCACAACCACCACACACAAACACACCCACACCCAUAUACACACACACUCACACACACACACAGGCCUACAACAGAGGAUUGAGCAUCA

What follows are binders tested against T1, UNK ZnF1-3 (assay: nsRBNS (natural sequence RNA bind-n-seq); RBNS binding buffer (assumed for nsRBNS): 25 mM Tris pH 7.5, 150 mM KCl, 3 mM MgCl2, 0.01% Triton X-100, 500 ug/ml BSA, 20 U/ml SUPERase-In, 4 C; UNK is unkempt and MSI1 is Musashi-1; names of the RNAs are library labels; protein concentration not given here; high values mean tight binding).

| Binder | binding signal [enrichment R] |
| --- | --- |
| B1 | 1.03 |
| B2 | 0.508 |
| B3 | 1.37 |
| B4 | 0.995 |
| B5 | 0.8 |
| B6 | 3.96 |
| B7 | 1.5 |
| B8 | 0.272 |
| B9 | 4.18 |
| B10 | 1.33 |
| B11 | 0.909 |
| B12 | 11.5 |
| B13 | 1.42 |
| B14 | 3.59 |
